Inconclusive results are not listed. Active and inactive are the calls of the source. How the source made its calls: active means hit-call score of the fitted dose curve at least 0.9, where 1 is the maximum; inconclusive means response in the unintended direction; inactive means score below 0.9.
How the values were obtained:
[1] = TOX21_p53_BLA_p4_viability: Viability Assessment in the Tox21 HCT-116 p53 Agonism Beta-lactamase Assay, Phase 4 (AID 2283597);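 further: hits lower the luminescence signal meaning cytotoxicity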
Summary of the method: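 Cells plated, 5 h pre-incubation; DMSO compounds pinned (217-fold dilution); 16 h, 37C/5% CO2; CCF4-AM 2 h RT; CellTiter-Glo 30 min RT; luminescence read.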

[2] = biological target: Cellular tumor antigen p53 (Homo sapiens) (UniProt P04637); experiment: TOX21_p53_BLA_p4_ratio: Tox21 HCT-116 p53 Agonism Beta-lactamase Assay, Ratio, Phase 4 (AID 2283601)
Summary of the method: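 HCT-116 p53 beta-lactamase reporter cells (4000/well) preincubated 5 h, then compound (217-fold dilution of DMSO stock) for 16 h at 37C. CCF4-AM substrate added 2 h at room temperature; 460/530 nm emission ratio fitted upward versus DMSO.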

[3] = biological target: Cellular tumor antigen p53 (Homo sapiens) (UniProt P04637); experiment: TOX21_p53_BLA_p5_ratio: Tox21 HCT-116 p53 Agonism Beta-lactamase Assay, Ratio, Phase 5 (AID 2283599)
Summary of the method: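 HCT-116 p53-bla cells (4000/well) plated 5 h, dosed with compound (217-fold DMSO dilution) for 16 h at 37 C; CCF4-AM substrate 2 h at room temperature. Activity is the 460/530 nm emission ratio (405 nm excitation), fitted in gain-of-signal direction versus DMSO.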

[4] = TOX21_p53_BLA_p5_viability: Viability Assessment in the Tox21 HCT-116 p53 Agonism Beta-lactamase Assay, Phase 5 (AID 2283600)
Summary of the method: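 4000 cells/well; 5 h pre-incubation; DMSO compounds pin-transferred, 217-fold dilution; 16 h, 37C/5% CO2; CCF4-AM 2 h RT; CellTiter-Glo 30 min RT; luminescence.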

[5] = system: Thyroperoxidase (TPO), gene 54314; experiment: CCTE_Simmons_AUR_rTPO: CCTE's Amplex UltraRed Assay for Thyroperoxidase (TPO) Inhibition, Simmons Lab (AID 2283662)
Summary of the method: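 Endpoint is decreased Amplex UltraRed fluorescence after a 30-min, 37C reaction of rat thyroid microsomes with 300 uM H2O2. Eight test concentrations (5 nM–87.5 uM final) in 0.5% DMSO, three biological replicates each.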

[6] = CCTE_Simmons_CellTiterGLO_HEK293T: Viability Assessment in CCTE's Assays for Thyroperoxidase (TPO) Inhibition, Simmons Lab (AID 2283665);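 further: cells exposed to compound for 24 h before readout; actives reduce ATP signal below DMSO vehicle meaning cytotoxicity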
Summary of the method: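 Cytotoxicity counter-screen: human HEK293T cells in low-serum (1% FBS) medium receive test chemical, 5 nM to 87.5 uM final, for 24 h; ATP is quantified by luciferase luminescence.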

[7] = ACEA_ER_AUC_viability: ACEA Biosciences xCELLigence Real-Time Cell Analysis on Estrogen Receptor Agonism for Viability (AID 2283782);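 further: continuous compound exposure with impedance area under curve over 80 h; hit means loss of impedance signal meaning reduced cell growth or viability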
Summary of the method: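 T47D cells preconditioned in phenol red-free RPMI with charcoal-stripped FBS, then dosed with 8-point 1:4 series from 100 uM (up to 0.5% DMSO). Impedance monitored up to ~80 h; area-under-curve loss versus DMSO taken as viability.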

Cellular tumor antigen p53 (Homo sapiens), sequence (P04637 whole entry, looked up): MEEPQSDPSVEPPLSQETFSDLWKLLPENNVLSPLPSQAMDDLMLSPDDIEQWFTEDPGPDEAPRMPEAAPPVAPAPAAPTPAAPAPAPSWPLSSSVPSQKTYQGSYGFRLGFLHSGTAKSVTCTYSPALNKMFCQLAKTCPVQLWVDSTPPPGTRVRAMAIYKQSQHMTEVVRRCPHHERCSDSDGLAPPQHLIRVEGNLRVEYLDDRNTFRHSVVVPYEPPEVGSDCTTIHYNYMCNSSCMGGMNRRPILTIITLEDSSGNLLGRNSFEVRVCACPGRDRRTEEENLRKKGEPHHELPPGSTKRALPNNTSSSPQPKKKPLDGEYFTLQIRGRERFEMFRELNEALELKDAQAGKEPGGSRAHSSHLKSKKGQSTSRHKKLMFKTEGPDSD

Question: Which outcome [1] does the source give for `CC(CN1c2ccccc2Sc2ccc(S(=O)(=O)N(C)C)cc21)N(C)C` (stereo not given) here?
Answer: The outcome was “inactive”.

Question: And the outcome [2]?
Answer: Its outcome is “inactive”.

Question: For `CCCCCCCCCCCc1ccccc1`, which outcome [1] is on record?
Answer: The outcome was “inactive”.

Question: What about the outcome [2] of the same compound?
Answer: The outcome was “inactive”.

Question: What does the source list for `O=Nc1ccc(NO)cc1`?
Answer: outcome [3]: inactive; outcome [4]: inactive; outcome [2]: inactive

Question: For `C=CCc1cc(OC)c(O)c(C(=O)NCCO)c1`, which outcome [1] is on record?
Answer: Its outcome is “inactive”.

Question: What about the outcome [2] of the same compound?
Answer: The outcome was “inactive”.

Question: What does the source list for `CCCCCC[C@@H](O)C/C=C\CCCCCCCC(=O)OC`?
Answer: outcome [3]: inactive; outcome [4]: inactive

Question: With `Nc1ccc(S(=O)(=O)NC(=O)c2ccccc2)cc1` as the compound, how does the outcome [3] read?
Answer: Its outcome is “inactive”.

Question: And the outcome [2]?
Answer: The outcome was “inactive”.

Question: Which results are given for `Cc1ccc(C(=O)Nc2ccc(S(=O)(=O)O)c3cc(S(=O)(=O)O)cc(S(=O)(=O)O)c23)cc1NC(=O)c1cccc(NC(=O)Nc2cccc(C(=O)Nc3cc(C(=O)Nc4ccc(S(=O)(=O)O)c5cc(S(=O)(=O)O)cc(S(=O)(=O)O)c45)ccc3C)c2)c1`?
Answer: outcome [1]: inactive; outcome [4]: inactive; outcome [2]: inactive

Question: Which outcome [1] does the source give for `COc1ccc(-c2cc(=S)ss2)cc1` here?
Answer: Its outcome is “inactive”.

Question: What about the outcome [2] of the same compound?
Answer: Its outcome is “inactive”.

Question: Which results are given for `CC(C)NCC(O)COc1ccc(CCOCC2CC2)cc1` (stereo not given)?
Answer: outcome [4]: inactive; outcome [2]: inactive

Question: For `Nc1ccccc1S(=O)(=O)O`, which outcome [3] is on record?
Answer: The outcome was “inactive”.

Question: What about the outcome [4] of the same compound?
Answer: The outcome was “inactive”.

Question: And the outcome [2]?
Answer: Its outcome is “inactive”.

Question: With `FC(F)(F)c1ccccc1Cl` as the compound, how does the outcome [1] read?
Answer: The outcome was “inactive”.

Question: What about the outcome [2] of the same compound?
Answer: Its outcome is “inactive”.

Question: With `Cc1ccc(C)cc1` as the compound, how does the outcome [4] read?
Answer: The outcome was “inactive”.

Question: Which outcome [3] does the source give for `c1ccc2c(CCC3CCNCC3)c[nH]c2c1` here?
Answer: The outcome was “inactive”.

Question: What about the outcome [2] of the same compound?
Answer: The outcome was “inactive”.

Question: For `CN1CCC[C@@H]1Cc1c[nH]c2ccc(CCS(=O)(=O)c3ccccc3)cc12`, which outcome [3] is on record?
Answer: Its outcome is “inactive”.

Question: With `CCN(CC)CCn1c(=O)c(Cc2ccc(OC)cc2)nc2ccccc21` as the compound, how does the outcome [4] read?
Answer: The outcome was “inactive”.

Question: What does the source list for `O=S(=O)(O)CO`?
Answer: outcome [3]: inactive; outcome [2]: inactive

Question: Which outcome [4] does the source give for `C=CC(C)(O)CCCC(C)CCCC(C)CCCC(C)C` (stereo not given) here?
Answer: The outcome was “inactive”.

Question: For `C=CCC=CC`, which outcome [1] is on record?
Answer: The outcome was “inactive”.

Question: What about the outcome [4] of the same compound?
Answer: Its outcome is “inactive”.

Question: And the outcome [2]?
Answer: Its outcome is “inactive”.

Question: For `CN(C)CCC=C1c2ccccc2C(C)(C)c2ccccc21`, which outcome [3] is on record?
Answer: Its outcome is “inactive”.

Question: For `CC(C(=O)O)c1ccc2c(c1)CC(=O)c1ccccc1S2` (stereo not given), which outcome [1] is on record?
Answer: The outcome was “inactive”.

Question: And the outcome [2]?
Answer: The outcome was “inactive”.

Question: For `NC(=O)Oc1ccc(Cc2ccccc2)cc1`, which outcome [1] is on record?
Answer: The outcome was “inactive”.

Question: And the outcome [2]?
Answer: Its outcome is “inactive”.

Question: For `CCCCC(=O)N(Cc1ccc(-c2ccccc2-c2nn[nH]n2)cc1)[C@@H](C(=O)O)C(C)C`, which outcome [3] is on record?
Answer: The outcome was “inactive”.

Question: For `Cc1ccc(O)c([C@H](CCN(C(C)C)C(C)C)c2ccccc2)c1`, which outcome [2] is on record?
Answer: Its outcome is “inactive”.

Question: What does the source list for `CC(=O)OC(C)OC(C)=O`?
Answer: outcome [4]: inactive; outcome [2]: inactive

Question: For `Cc1ccc(C=C2C(=O)C3(C)CCC2C3(C)C)cc1` (stereo not given), which outcome [5] is on record?
Answer: The outcome was “inactive”.

Question: And the AC50 [6]?
Answer: The AC50 was 15.3 µM (active).

Question: For `C1CCC2(CCCCO2)OC1`, which outcome [7] is on record?
Answer: The outcome was “inactive”.

Question: Which outcome [4] does the source give for `CCCCc1cc2ccccc2c(OCCN(C)C)n1` here?
Answer: The outcome was “inactive”.

Question: And the outcome [2]?
Answer: Its outcome is “inactive”.
